# Measured values reported in the supplement of paper PMC11417369.
# Over roughly 25,000 sequences, “ln(normalized median fluorescence intensity)” has its median near 9.3; the highest 2% begin near 10. Shown is part of a subset that was picked to be rich in the highest values.
# System: PF3D7_0420300 AP2 domain 1 (GST-tagged)
# Assay: gcPBM binding intensity (ln(normalized median fluorescence intensity)); higher = stronger DNA binding
# Summary of the method: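 Binding intensity values are the highest Masliner-normalised natural-log median intensity among replicate spots of either probe orientation. The binding step lasted 1 h in 1× PBS with 1% milk, 0.2 mg/ml BSA, 0.5% salmon testes DNA and 0.03% Triton X-100, using GST-tagged P. falciparum DNA-binding domains expressed in E. coli on an Agilent 4 × 180k array of primer-extended double-stranded 36-bp intergenic genomic probes plus negative controls. Alexa488 anti-GST antibody and a 488 nm scan detected bound protein.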
row,Sequence,gcPBM binding intensity (ln)
1,CATATAAAAATGTGCACACACACACCCATATATATT [CACACA_site1526],10.2
2,ATAATATAGAAACACACACACATATATATATACATT [CACACA_site555],10.2
3,AATACATACAGACACACACACACATATATATATATA [CACACA_site3558],10.1
4,AACAGACATACATACACACATACATACAGACATACA [CACACA_site1942],9.9
5,TGTTGTAAATTAAAGACATGCACGTGAGAAAATATA [TGCATGCA_site285],9.51
6,AAAAAAAAAAAACACACACACACACCGATACATACA [CACACA_site8849],10.3
7,TAAATATATTTATACACACACACCAAAGCAATAGAT [CACACA_site7393],10.3
8,TAAAACAATACTTTGTGCTTCTCTGGTTTTTTTTTT [GTGCAC_negctrl_site284],9.26
9,TATACCTATAAATACACACACATATAAATAAATATA [CACACA_site6153],9.99
10,AATACAATATAGTGAAAAATAATTAAATACAATAAG [XGTACX_negctrl_site161],9.6
11,CTATATCATTTTCTAGCACACACATTGTTATTACCT [CACACA_site8204],9.84
12,ATTTATTCATTTGGGTGTACTATTTAAAAAAAACAA [XGTACX_site498],9.18
13,TACCTATACCTATACACACACACACGGAAATAAATA [CACACA_site6750],10.3
14,TAATATATATATATATGTACATATATATTATGTATA [XGTACX_site4690],9.07
15,TAATGATTATATGACTGTACATTTGTAGGTATAATT [XGTACX_site3373],9.18
16,ATAAATAAAAAACACACACACACACCCAAAAAAAAA [CACACA_site2624],10.1
17,AAAAAAAAAAAAAACACACACATACACCCAAAAATG [CACACA_site4223],9.84
18,CACGCATACGGACACACACACACACCGATATATATA [CACACA_site4521],10.3
19,AAAAAAAACGAACACACACACATTCAATATAAAACA [CACACA_site6170],10.2
20,AAAAAAAAAAAACACACACACACAAATATATAAAAA [CACACA_site1171],10.1
21,TGTTTATATAATATTCTACACACCAACAACAAACAT [CACACA_site8087],9.74
22,CGCACAGACGGACACACACACACATATATATATATA [CACACA_site5249],10.1
23,AAAAATATAAACTGCACACACAAAAAAAAAAGAGAA [CACACA_site1367],10.1

row,Sequence,gcPBM binding intensity (ln)
1,CACAGATATATACATACACACATATATACACATATA [CACACA_site6323],9.72
2,TTACACATATATATAAATATATATAAATATATATAT [CACACA_negctrl_site150],9.08
3,AAAAAAAAAAAAAAAACACACACATATATATATATA [CACACA_site8571],9.51
4,TATATATAAATAAACACACACAAATATAATAAAAAA [CACACA_site3526],10.1
5,AGTATACACGAACACACACACACATATATAAATATA [CACACA_site6913],10.3
6,TTAAAATGTTGTAACGTGCACATTTTGTGGAAATCA [GTGCAC_site9559],9.07
7,TACCAAAATAGACACACACACAAAATATGTAAATAT [CACACA_site6963],10.2
8,TAGAAGCATGGACACACACACATACATACCCATACA [CACACA_site4916],10
9,ATATAATTATAAAATAAACACACATATATATTTATA [CACACA_site8039],9.48
10,ACATATACATATATATGTACATAAATATATATATAT [XGTACX_site8630],9.17
11,AAAAAAAACAGACACACACACATACAAAATATATAT [CACACA_site1449],10.2
12,TAATATTTTATTTTTGTTGTGGATCCAAAAAAAAAA [CACACA_negctrl_site846],8.76
13,TAAACAGACATACATACACACATACATACAGACATA [CACACA_site6997],9.88
14,AAAAAAAAAAGACACACACACACACTAATACATACA [CACACA_site6473],10.2
15,TAATTTTCTTTTTATCGTTTTTTTTTTTTTTTTTTT [XGTACX_negctrl_site432],9.02
16,CACCCACACCAACACACACACATATATATATATATA [CACACA_site362],10.1
17,ATAATATGAAAACACACACACACACCCAAAAAAAAA [CACACA_site2011],10.2
18,CACACCCACCAACACACACACAAAAAAAAAAAGAAA [CACACA_site500],9.59
19,TATCTTATGTCTGAAAGTACAAATTTTTTTCTACTT [XGTACX_site2208],9.09
20,AAGGATATAACATACACACACACACCGATATATATA [CACACA_site6136],10.2
21,AAAAAAAAAAAATACACACAAACACAAATTAAATAA [CACACA_site3809],9.88
22,AAAAAAAAAAAACACACACACACACCCATACATACA [CACACA_site707],10.2
